Experimental data: PubChem BioAssay (NCATS)
Results filed as inconclusive are left out. Active and inactive are the calls of the source. Unless noted, calls come from the whole dose curve; as a rule, active = well fitted curve in the direction sought with a large enough effect; inconclusive = small, poorly fitted or top-dose-only effect, or another doubt; inactive = no such curve, though single readings can be large; an effect the other way counts as inactive or inconclusive.

What was measured:
[1] = qHTS profiling for inhibitors of Plasmodium falciparum (3D7) proliferation (AID 743322; call rule not given here;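 note: infected erythrocytes exposed to compound for 72 h before lysis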); conditions: P. falciparum 3D7 proliferation; at 28.7 µM (top of the series) unless noted
Method in brief: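 Erythrocytes infected with P. falciparum (0.3% parasitemia, 2.5% hematocrit) incubated with compounds 72 h at 37 C, 5% CO2. Lysis with saponin/Triton buffer containing SYBR Green I, overnight at room temperature in the dark; DNA fluorescence (485/535 nm) normalised to 0.29 uM artemisinin and DMSO.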

[2] = qHTS profiling for inhibitors of Plasmodium falciparum (DD2) proliferation (AID 743323; call rule not given here); conditions: lower = more inhibition; at 28.7 µM (top of the series) unless noted
Method in brief: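 Parasite DNA quantified by SYBR Green fluorescence (ex 485, em 535 nm) after saponin/Triton lysis and overnight dark incubation. Cultures: 0.3% parasitemia, 2.5% hematocrit, 72 h, 37 C; data scaled between DMSO and 0.29 uM artemisinin.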

[3] = qHTS assay for measurement of the activity of small molecule inhibitors on Zika virus induced Caspase-3 activity in human iPSC derived neural progenitor cells (hNPCs) (AID 1224857); note: nearly all actives have a fitted effect of over 65% in size
Method in brief: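 Zika virus (2 FFU/cell) infection of human iPSC-derived NPCs, 6 h, following 1 h compound preincubation. Read-out: Caspase-Glo 3/7 luminescence.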

[4] = qHTS assay for measurement of the activity of small molecule inhibitors on Zika virus induced Caspase-3 activity in human astrocytoma cells (AID 1224859)
Method in brief: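 Caspase activation in ZIKV-infected SNB-19 cells (2 FFU/cell, 6 h) measured by Caspase-Glo 3/7 luminescence after 30 min RT; compound pre-incubated 1 h; normalised to uninfected and infected controls.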

[5] = qHTS assay to identify small molecule inhibitors of chordoma cells - UCH-1 (AID 1259355); note: nearly all actives have a fitted effect of over 55% in size
Method in brief: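 Luminescent ATP read-out (CellTiter-Glo, 30min at room temperature) measured viability of UCH-1 cells exposed for 48hr to test drugs at 15 concentrations, co-dosed with a five-agent combination of auranofin, camptothecin, doxorubicin, rubitecan and topotecan.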

[6] = qHTS assay to identify small molecule inhibitors of chordoma cells - UCH-2 (AID 1259356)
[7] = Natriuretic polypeptide receptor (hNpr1) antagonism - Pilot counterscreen GloSensor control cell line (AID 1347045; calls by dose curve)
Method in brief: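 HEK293 cGMP GloSensor cells preloaded 2 h with 2% GloSensor reagent, then compound 30 min before baseline luminescence read. Stimulated with 50 uM sodium nitroprusside, 20 min at room temperature, then read again; counterscreen for Npr1 antagonism.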

[8] = molecular target: Atrial natriuretic peptide receptor 1 (Homo sapiens) (UniProt P16066); experiment: Natriuretic polypeptide receptor (hNpr1) antagonism - Pilot screen (AID 1347049; calls by dose curve;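 note: agonist-evoked cGMP luminescence read 20 min after hNppA addition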)
Method in brief: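 HEK293 cells co-expressing hNpr1 and the GloSensor pGS-40F cGMP luciferase sensor were preloaded with 2% GloSensor reagent for 2 h. Compounds were added for 30 min at room temperature, then cells were stimulated with 0.1 nM hNppA for 20 min before luminescence readout.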

[9] = NS1 protein of Zika virus - qHTS assay to identify small molecule inhibitors in human HEK 293 cells (AID 1347053); note: nearly all actives have a fitted effect of over 55% in size
Method in brief: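 Inhibition of NS1 expression was scored in HEK 293 cells given compound 1 h ahead of MR766 virus (MOI = 0.5). Following 24 h at 37 C, two anti-NS1 antibodies generated a TR-FRET signal, scaled between uninfected and infected controls.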

[10] = molecular target: Atrial natriuretic peptide receptor 2 (Homo sapiens) (UniProt P20594); experiment: Natriuretic polypeptide receptor (hNpr2) antagonism - Pilot subtype selectivity assay (AID 1347050; calls by dose curve; note: potency is the fitted concentration of half-maximal effect)
Method in brief: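 cGMP-sensor HEK293/hNpr2 cells; 2% GloSensor reagent 2 h RT; compounds 30 min; baseline luminescence read; 1 nM hNppC agonist 20 min RT; final luminescence read by CCD camera. Antagonism = reduced post-agonist signal.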

[11] = P-glycoprotein substrates identified in KB-8-5-11 adenocarcinoma cell line, qHTS therapeutic library screen (AID 1346987); note: nearly all actives have a fitted effect of over 65% in size; note: potency is the fitted concentration of half-maximal effect
Method in brief: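 KB-8-5-11, a colchicine-selected P-gp-overexpressing KB-3-1 subline, was grown without colchicine for the assay. Cells were seeded at 500 cells/well, dosed in concentration-response and incubated 72 h at 37 degree C, 5% CO2. Viability was read by CellTiter-Glo luminescence.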

[12] = qHTS profiling for inhibitors of Plasmodium falciparum (HB3) proliferation (AID 743324); conditions: Plasmodium falciparum HB3 blood-stage proliferation; at 28.7 µM (top of the series)
Method in brief: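 P. falciparum HB3 grown in erythrocytes (0.3% parasitemia, 2.5% hematocrit final) with compound for 72 h at 37 C, 5% CO2. Parasite DNA detected by SYBR Green after saponin/triton lysis overnight; normalized to 0.29 uM artemisinin and DMSO.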

[13] = Identifying Small Molecule Inhibitors of Pancreatic Cancer Stem Cells (A2780, Spheroid) (AID 1259357); conditions: A2780 spheroid viability;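 note: spheroids pre-formed over 14 days in stem cell medium on hydrogel; potency is the fitted concentration of half-maximal effect; compound exposure lasted 48 h before the ATP luminescence read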
Method in brief: (§1)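 After a 4 h attachment period, compounds were pinned into wells and cultures held 48 h under standard incubator conditions. Viability was then measured as CellTiter-Glo luminescence following 10 min at room temperature.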

[14] = Identifying Small Molecule Inhibitors of Pancreatic Cancer Stem Cells (A278, Adherent) (AID 1259361);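 note: viability read after 48 h compound exposure; nearly all actives have a fitted effect of over 35% in size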
Method in brief: as §1

[15] = Identifying Small Molecule Inhibitors of Pancreatic Cancer Stem Cells (Panc1, Adherent) (AID 1259362);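 note: compound exposure lasted 48 h before the viability read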
Method in brief: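 Spheroids grown 14 days in stem cell media on hydrogel-coated nonadherent plates; 2D lines seeded directly. Compounds added after 4 h attachment, 48 h at 37C, 5% CO2; CellTiter-Glo luminescence normalized to DMSO (no inhibition) and no-cell wells (full inhibition).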

Atrial natriuretic peptide receptor 1 (Homo sapiens), sequence (P16066 whole entry, looked up): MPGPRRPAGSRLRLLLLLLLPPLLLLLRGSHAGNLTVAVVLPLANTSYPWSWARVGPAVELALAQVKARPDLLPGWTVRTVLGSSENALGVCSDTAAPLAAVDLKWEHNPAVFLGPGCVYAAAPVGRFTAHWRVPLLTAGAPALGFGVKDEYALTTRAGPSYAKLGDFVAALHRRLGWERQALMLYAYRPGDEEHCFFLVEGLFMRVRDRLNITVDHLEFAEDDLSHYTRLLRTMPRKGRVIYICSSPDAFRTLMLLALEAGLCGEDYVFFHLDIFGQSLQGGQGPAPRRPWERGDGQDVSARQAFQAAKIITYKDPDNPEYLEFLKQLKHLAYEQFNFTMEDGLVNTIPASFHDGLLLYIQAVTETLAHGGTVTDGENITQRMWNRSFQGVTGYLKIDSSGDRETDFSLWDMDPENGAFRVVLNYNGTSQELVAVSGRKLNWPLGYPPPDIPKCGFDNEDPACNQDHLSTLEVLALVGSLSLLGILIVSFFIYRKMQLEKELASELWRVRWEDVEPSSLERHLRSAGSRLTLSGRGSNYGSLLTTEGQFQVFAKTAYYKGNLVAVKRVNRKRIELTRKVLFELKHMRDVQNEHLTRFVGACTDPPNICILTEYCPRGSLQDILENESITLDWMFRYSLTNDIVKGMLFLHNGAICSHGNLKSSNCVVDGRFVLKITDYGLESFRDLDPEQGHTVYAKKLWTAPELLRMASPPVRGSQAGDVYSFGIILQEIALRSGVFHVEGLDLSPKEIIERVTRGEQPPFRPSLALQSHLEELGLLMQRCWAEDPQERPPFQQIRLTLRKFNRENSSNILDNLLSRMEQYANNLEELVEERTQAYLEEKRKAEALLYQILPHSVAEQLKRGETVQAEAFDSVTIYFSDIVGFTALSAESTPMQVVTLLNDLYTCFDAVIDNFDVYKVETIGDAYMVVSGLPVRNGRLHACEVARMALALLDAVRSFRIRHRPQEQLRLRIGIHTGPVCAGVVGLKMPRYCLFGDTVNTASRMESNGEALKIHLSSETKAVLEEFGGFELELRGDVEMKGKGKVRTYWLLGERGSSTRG
Atrial natriuretic peptide receptor 2 (Homo sapiens), sequence (P20594 whole entry, looked up): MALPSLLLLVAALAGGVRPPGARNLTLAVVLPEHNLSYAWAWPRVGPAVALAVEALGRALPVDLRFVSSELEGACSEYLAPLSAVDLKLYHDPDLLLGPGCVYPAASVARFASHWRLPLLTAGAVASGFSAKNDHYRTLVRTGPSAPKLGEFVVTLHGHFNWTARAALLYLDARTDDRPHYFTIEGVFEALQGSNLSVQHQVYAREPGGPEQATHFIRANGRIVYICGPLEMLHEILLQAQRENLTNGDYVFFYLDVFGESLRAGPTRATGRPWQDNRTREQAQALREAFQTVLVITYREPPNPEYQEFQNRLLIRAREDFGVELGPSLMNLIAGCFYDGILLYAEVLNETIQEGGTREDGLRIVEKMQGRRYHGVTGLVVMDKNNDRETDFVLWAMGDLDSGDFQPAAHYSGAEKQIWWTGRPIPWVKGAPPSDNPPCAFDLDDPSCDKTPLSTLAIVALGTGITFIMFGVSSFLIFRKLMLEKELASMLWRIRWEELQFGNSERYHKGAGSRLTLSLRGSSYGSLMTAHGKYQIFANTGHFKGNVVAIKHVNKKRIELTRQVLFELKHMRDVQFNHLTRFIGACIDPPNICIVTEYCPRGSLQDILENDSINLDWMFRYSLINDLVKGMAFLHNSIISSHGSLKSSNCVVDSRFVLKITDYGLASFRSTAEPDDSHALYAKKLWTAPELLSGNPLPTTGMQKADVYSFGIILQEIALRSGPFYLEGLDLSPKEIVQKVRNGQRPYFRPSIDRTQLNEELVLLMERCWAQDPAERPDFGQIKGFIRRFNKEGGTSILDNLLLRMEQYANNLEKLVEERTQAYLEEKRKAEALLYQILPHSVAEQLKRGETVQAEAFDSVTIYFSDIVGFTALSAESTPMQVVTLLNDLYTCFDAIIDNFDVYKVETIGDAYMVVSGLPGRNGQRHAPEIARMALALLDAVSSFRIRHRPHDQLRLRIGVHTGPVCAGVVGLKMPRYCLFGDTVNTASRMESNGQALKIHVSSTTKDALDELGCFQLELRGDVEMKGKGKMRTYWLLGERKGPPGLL

Cc1cccc(C)c1NC(=O)C(C)N (stereo unspecified)
99.5% [at 9.63 µM]: activity, percent of control [2]
92.4% [at 9.63 µM]: remaining parasite growth % (stronger effect = lower value) [1]
inactive: outcome [3] | outcome [4] | Potency [5] | Potency [6] | Potency [7] | Potency [8] | outcome [9]

CN(C)CCCN1c2ccccc2Sc2ccc(C(F)(F)F)cc21
inactive: outcome [3] | outcome [4] | Potency [5] | Potency [6] | Potency [8] | outcome [9]

CCC(=O)c1ccc2c(c1)N(CCCN(C)C)c1ccccc1S2
inactive: outcome [3] | outcome [4] | Potency [5] | Potency [6] | Potency [7] | Potency [8] | outcome [9]

c1cnc(N2CCN(Cc3ccc4c(c3)OCO4)CC2)nc1
inactive: outcome [3] | outcome [4] | Potency [5] | Potency [6] | Potency [7] | Potency [8] | Potency [10] | outcome [9]

Fc1ccc(C(c2ccc(F)cc2)N2CCN(C/C=C/c3ccccc3)CC2)cc1
inactive: outcome [3] | outcome [4] | Potency [5] | Potency [7] | Potency [8] | Potency [10] | outcome [9]

NC(=O)N1c2ccccc2C=Cc2ccccc21
inactive: outcome [3] | outcome [4] | Potency [6] | Potency [11] | Potency [8] | outcome [9]

CCN1CCC[C@H]1CNC(=O)c1c(O)c(Cl)cc(Cl)c1OC
inactive: outcome [4] | Potency [5] | Potency [6] | Potency [11] | Potency [7] | Potency [8] | Potency [10] | outcome [9]

COc1ccc2c(c1OC)C(=O)O[C@@H]2[C@H]1c2c(cc3c(c2OC)OCO3)CCN1C
inactive: outcome [3] | outcome [4] | Potency [5] | Potency [6] | Potency [7] | Potency [8] | outcome [9]
active: Potency [10] 16.5 µM

CC1=NS(=O)(=O)c2cc(Cl)ccc2N1
inactive: outcome [3] | outcome [4] | Potency [5] | Potency [6] | Potency [7] | Potency [8] | Potency [10] | outcome [9]

NC(N)=NC(=O)Cc1c(Cl)cccc1Cl
inactive: outcome [3] | outcome [4] | Potency [5] | Potency [6] | Potency [7] | Potency [8] | Potency [10] | outcome [9]

CN(C(=O)CCCOc1ccc2[nH]c(=O)ccc2c1)C1CCCCC1
inactive: outcome [3] | outcome [4] | Potency [5] | Potency [6] | Potency [7] | Potency [8] | Potency [10] | outcome [9]

CCN(CC)CCOCCOC(=O)C1(c2ccccc2)CCCC1
inactive: outcome [3] | outcome [4] | Potency [5] | Potency [6] | Potency [7] | Potency [8] | Potency [10] | outcome [9]

CC(N=C(NC#N)Nc1ccncc1)C(C)(C)C (stereo unspecified)
inactive: outcome [4] | Potency [5] | Potency [6] | Potency [11] | Potency [7] | Potency [8] | Potency [10] | outcome [9]

NC(N)=N/N=C/c1c(Cl)cccc1Cl
inactive: outcome [3] | outcome [4] | Potency [5] | Potency [6] | Potency [7] | Potency [8] | Potency [10] | outcome [9]

CN(C)CCN(Cc1cccs1)c1ccccn1
inactive: outcome [3] | outcome [4] | Potency [5] | Potency [6] | Potency [7] | Potency [8] | outcome [9]

C[N+](C)(C)CCOC(N)=O
inactive: outcome [4] | Potency [5] | Potency [6] | Potency [11] | Potency [7] | Potency [8] | Potency [10] | outcome [9]

CCn1nc(C(=O)O)c(=O)c2cc3c(cc21)OCO3
inactive: outcome [3] | outcome [4] | Potency [5] | Potency [6] | Potency [7] | Potency [8] | Potency [10] | outcome [9]

CC[N+](C)(C)c1cccc(O)c1
inactive: outcome [3] | outcome [4] | Potency [5] | Potency [6] | Potency [7] | Potency [8] | Potency [10] | outcome [9]

CN(C)CCCN1c2ccccc2Sc2ccccc21
inactive: outcome [3] | outcome [4] | Potency [5] | Potency [6] | Potency [7] | Potency [8] | outcome [9]

CCCCNC(=O)NS(=O)(=O)c1ccc(C)cc1
inactive: outcome [3] | outcome [4] | Potency [5] | Potency [6] | Potency [7] | Potency [8] | outcome [9]

CCN(Cc1ccncc1)C(=O)C(CO)c1ccccc1 (stereo unspecified)
inactive: outcome [3] | outcome [4] | Potency [6] | Potency [11] | Potency [7] | Potency [8] | Potency [10] | outcome [9]

CN1CCN(C2=Nc3ccccc3Oc3ccc(Cl)cc32)CC1
active: Potency [10] 16.5 µM
inactive: outcome [3] | outcome [4] | Potency [5] | Potency [6] | Potency [7] | outcome [9]

COc1ccc(CCN(C)CCCC(C#N)(c2cc(OC)c(OC)c(OC)c2)C(C)C)cc1OC (stereo unspecified)
inactive: outcome [3] | outcome [4] | Potency [5] | Potency [6] | Potency [7] | Potency [8] | outcome [9]

O=C(CCCN1CCC(O)(c2cccc(C(F)(F)F)c2)CC1)c1ccc(F)cc1
inactive: outcome [3] | outcome [4] | Potency [5] | Potency [6] | Potency [8] | outcome [9]

Nc1ncn([C@@H]2O[C@H](CO)[C@@H](O)[C@H]2O)c(=O)n1
137%: remaining proliferation (% of control), lower = more inhibition [12]
active: Potency [13] 16.6 µM | IC50 (viability decrease) [14] 2.35 µM | Potency [11] 8.2 µM
inactive: outcome [3] | outcome [4] | Potency [6] | outcome [15] | Potency [7] | Potency [8] | Potency [10]
103%: remaining parasite growth % (stronger effect = lower value) [1]
121%: activity, percent of control [2]

CCOC(=O)C1=C(C)NC(C)=C(C(=O)OC)C1c1cccc([N+](=O)[O-])c1 (stereo unspecified)
inactive: outcome [3] | outcome [4] | Potency [5] | Potency [6] | Potency [7] | Potency [10] | outcome [9]

CSc1ccc(C(=O)c2[nH]c(=O)[nH]c2C)cc1
inactive: outcome [3] | outcome [4] | Potency [5] | Potency [6] | Potency [7] | Potency [8] | Potency [10] | outcome [9]

CC(C)NCC(O)c1cc(O)cc(O)c1 (stereo unspecified)
inactive: outcome [3] | outcome [4] | Potency [5] | Potency [6] | Potency [7] | Potency [8] | Potency [10] | outcome [9]
